# Results taken from ChEMBL document CHEMBL4808148, “HDAC6 screening dataset using tau-based substrate in an enzymatic assay yields selective inhibitors and activators” (2021).
# Among all 5,600 compounds or so, about 390 (7%) showed an effect of 50% or more. This is one part of a sample in which strong results are shown more often than they occur. Starred links: 1 amine or outer side, 2 acyl side, 3 side chain; linkers in the order of their positions; H or OH if unused. Positions of bridges follow the written chain, without caps; N, C: chain ends. Non-standard residues stand in square brackets, D forms with d. Residues, ends and D or L forms follow the SMILES beside them. Chains are numbered I, II in the order given. Actinocin(9to1) = Cc1c2oc3c(C)ccc(C(=O)[*:1])c3nc-2c(C(=O)[*:2])c(N)c1=O; dPhe(4-Cl) = N[C@H](Cc1ccc(Cl)cc1)C(=O)O; d2Nal = N[C@H](Cc1ccc2ccccc2c1)C(=O)O; dCit = NC(=O)NCCC[C@@H](N)C(=O)O; d3Pal = N[C@H](Cc1cccnc1)C(=O)O; NMeV = CN[C@H](C(=O)O)C(C)C; Sar = CNCC(=O)O
# Assays:
# [1] = biological target: T1, Protein deacetylase HDAC6 (Homo sapiens) (UniProt Q9UBN7); settings: at 10 µM
# T1 sequence (whole entry): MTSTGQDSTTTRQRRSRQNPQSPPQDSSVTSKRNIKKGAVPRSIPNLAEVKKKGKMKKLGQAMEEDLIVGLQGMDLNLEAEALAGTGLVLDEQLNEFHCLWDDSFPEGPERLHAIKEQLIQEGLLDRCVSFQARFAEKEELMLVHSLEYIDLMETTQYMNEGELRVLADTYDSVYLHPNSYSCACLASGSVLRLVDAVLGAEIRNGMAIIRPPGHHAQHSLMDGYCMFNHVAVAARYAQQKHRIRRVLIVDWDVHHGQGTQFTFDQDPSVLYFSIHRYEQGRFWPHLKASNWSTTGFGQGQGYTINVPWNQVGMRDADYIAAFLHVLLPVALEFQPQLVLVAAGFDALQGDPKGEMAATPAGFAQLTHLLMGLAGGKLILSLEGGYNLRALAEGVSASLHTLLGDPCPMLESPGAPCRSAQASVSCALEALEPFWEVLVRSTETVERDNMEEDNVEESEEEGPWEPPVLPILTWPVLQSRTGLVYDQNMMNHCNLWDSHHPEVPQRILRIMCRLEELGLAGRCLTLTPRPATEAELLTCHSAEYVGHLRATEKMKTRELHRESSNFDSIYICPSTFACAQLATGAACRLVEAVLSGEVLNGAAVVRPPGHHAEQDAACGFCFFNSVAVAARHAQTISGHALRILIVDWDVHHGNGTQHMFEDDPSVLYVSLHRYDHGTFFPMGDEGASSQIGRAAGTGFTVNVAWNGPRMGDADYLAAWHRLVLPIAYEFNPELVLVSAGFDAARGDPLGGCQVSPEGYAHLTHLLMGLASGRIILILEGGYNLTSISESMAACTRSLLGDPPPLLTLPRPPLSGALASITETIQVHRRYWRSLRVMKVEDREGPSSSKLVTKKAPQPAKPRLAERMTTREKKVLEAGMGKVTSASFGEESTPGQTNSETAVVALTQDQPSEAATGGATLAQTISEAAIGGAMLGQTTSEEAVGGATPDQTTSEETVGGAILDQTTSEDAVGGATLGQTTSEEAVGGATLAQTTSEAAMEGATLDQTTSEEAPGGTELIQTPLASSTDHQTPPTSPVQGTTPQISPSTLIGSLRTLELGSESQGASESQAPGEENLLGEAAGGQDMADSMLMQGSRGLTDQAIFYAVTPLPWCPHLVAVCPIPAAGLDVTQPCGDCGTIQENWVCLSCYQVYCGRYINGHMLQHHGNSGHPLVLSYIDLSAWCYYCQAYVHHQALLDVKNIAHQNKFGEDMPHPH
# [2] = biological target: Protein deacetylase HDAC6 (Homo sapiens) (UniProt Q9UBN7); settings: at 10 µM; remark: listed apart in the source
Molecule,inhibition [1],inhibition [2]
"Chlorophyllin (sodium copper salt), CHEMBL5308389",–,19.3%
Cc1cccc(COc2cccc(/C=C3\C(=O)NN(c4ccccc4)C3=O)c2)c1,6.83%,–
CC/C=C(\C(=O)N[C@@H]1C(=O)N2C(C(=O)OCOC(=O)C(C)(C)C)=C(COC(N)=O)CS[C@H]12)c1csc(N)n1,4.66%,–
O=c1cc(-c2ccccc2)oc2cc(O)cc(O)c12,101%,–
CCOC(=O)C1=C(C)NC(=S)NC1c1cccc(O)c1 (stereo unspecified),7.87%,–
CN1c2ccccc2C(=O)N2CCc3c([nH]c4ccccc34)C21 (stereo unspecified),36.3%,–
O=C(N/N=C/c1ccc([N+](=O)[O-])o1)c1ccc(O)cc1,18.8%,–
"Cc1c2oc3c(C)ccc(C(=O)N[C@@H]4C(=O)N[C@@H](C(C)C)C(=O)N5CCC[C@H]5C(=O)N(C)CC(=O)N(C)[C@@H](C(C)C)C(=O)O[C@@H]4C)c3nc-2c(C(=O)N[C@@H]2C(=O)N[C@@H](C(C)C)C(=O)N3CCC[C@H]3C(=O)N(C)CC(=O)N(C)[C@@H](C(C)C)C(=O)O[C@@H]2C)c(N)c1=O (I: TVP[Sar][NMeV] / II: TVP[Sar][NMeV]; ester I:1-I:C, II:1-II:C; linker I:N-II:N via Actinocin(9to1))",21%,–
Cc1ccc(-c2ccc(C)cn2)nc1,100%,–
COc1ccccc1OCC(O)COC(N)=O (stereo unspecified),75.6%,–
CCOC(=O)Nc1ccc2c(c1)N(C(=O)CCN1CCOCC1)c1ccccc1S2,-0.7%,–
CN([C@@H](Cc1ccc(OS(=O)(=O)c2cccc3cnccc23)cc1)C(=O)N1CCN(c2ccccc2)CC1)S(=O)(=O)c1cccc2cnccc12,-4.11%,–
CN1CCCN=C1/C=C/c1cccc(O)c1,74.1%,–
CCOC(=O)c1cc2ccc(O)cc2oc1=O,55.9%,–
COc1ccc(-c2nc(N3CCOCC3)c3sc(CN(C)c4ncc(C(=O)NO)cn4)cc3n2)cn1,98%,–
COc1cc2c(cc1OC)C(c1ccc(N)cc1)=NNC(=O)C2,-3.23%,–
c1cc(CN2CCCCC2)cc(OCCCNc2nc3ccccc3s2)c1,59.6%,–
CCN(CC)CCOC(=O)C1(c2ccc([N+](=O)[O-])cc2)CCCC1,17.3%,–
Cn1c(NCCN(CCO)CCCc2ccc([N+](=O)[O-])cc2)cc(=O)n(C)c1=O,7.31%,–
C[C@@H](NCc1cc(Br)cc2nc(O)c(O)nc12)P(=O)(O)O,7.12%,–
O=C(O)C[C@H]1CC[C@H](c2ccc(NC(=O)c3nnc(Nc4ccc(F)c(F)c4)o3)cc2)CC1,35.2%,–
C[C@]12C=CC(=O)C=C1CC[C@@H]1[C@@H]2[C@@H](O)C[C@@]2(C)[C@H]1CC[C@]2(O)C(=O)CO,1.72%,–
NS(=O)(=O)c1cc2c(cc1Cl)NC(CC1CCCC1)NS2(=O)=O (stereo unspecified),9.09%,–

Molecule,inhibition [1],inhibition [2]
COc1ccc([C@@H]2Sc3ccccc3N(CCN(C)C)C(=O)[C@@H]2OC(C)=O)cc1,10.1%,–
Cc1sc(N)c(C(=O)c2cccc(C(F)(F)F)c2)c1C,17.1%,–
Cc1c(C)c2c(c(C)c1O)CCC(C)(C)O2,20.7%,–
C[C@H]1[C@H](C)CC[C@]2(C(=O)O)CC[C@]3(C)C(=CC[C@@H]4[C@@]5(C)C[C@@H](O)[C@H](O)C(C)(C)[C@@H]5CC[C@]43C)[C@H]12,-2.75%,–
COc1ccc(-c2cc(=O)c3c(OC)c(OC)c(OC)c(OC)c3o2)cc1OC,-2.26%,–
N[C@H](C(=O)O)c1ccc(O)c(C(=O)O)c1,-8.79%,–
O=C(Nc1ccc(Oc2ccc(Cl)cn2)c(Cl)c1)c1ccccn1,44.2%,–
CC(=O)N[C@H](Cc1ccc2ccccc2c1)C(=O)N[C@H](Cc1ccc(Cl)cc1)C(=O)N[C@H](Cc1cccnc1)C(=O)N[C@@H](CO)C(=O)N[C@@H](Cc1ccc(O)cc1)C(=O)N[C@H](CCCNC(N)=O)C(=O)N[C@@H](CC(C)C)C(=O)N[C@@H](CCCNC(=N)N)C(=O)N1CCC[C@H]1C(=O)N[C@H](C)C(N)=O (Ac-[d2Nal][dPhe(4-Cl)][d3Pal]SY[dCit]LRP[dA]-NH2),30.9%,–
"CYANOCOBALAMIN, CHEMBL2110563",–,-2.71%
Cn1nccc1Nc1nccc(-c2ccn([C@H](CO)c3ccc(Cl)c(F)c3)c(=O)c2)n1,26.5%,–
COc1cc(C2Oc3ccc(C4Oc5cc(O)cc(O)c5C(=O)C4O)cc3OC2CO)ccc1O (stereo unspecified),-5.75%,–
"BLEOMYCIN SULFATE, CHEMBL6067493",–,23.1%
CC(=O)Nc1ccc(S(=O)(=O)Nc2ccc([N+](=O)[O-])cc2)cc1,17.7%,–
O=C(Nc1cccc2c(=O)cc(-c3nnn[nH]3)oc12)c1ccc(OCCCCc2ccccc2)cc1,9.45%,–
Cc1cc(-c2nc(C(=O)Nc3cn(C4CCOCC4)nc3C(N)=O)co2)ccn1,22.8%,–
Cn1ccc2cc3c(cc21)CCN3C(=O)Nc1cccnc1,100%,–
Cc1ccc(C(=O)Nc2ccc(S(=O)(=O)O)c3cc(S(=O)(=O)O)cc(S(=O)(=O)O)c23)cc1NC(=O)c1cccc(NC(=O)Nc2cccc(C(=O)Nc3cc(C(=O)Nc4ccc(S(=O)(=O)O)c5cc(S(=O)(=O)O)cc(S(=O)(=O)O)c45)ccc3C)c2)c1,32.3%,–
CCCCCCCCCCCCCC[C@@H](O)[C@@H](O)[C@@H](N)CO,0.56%,–
Cc1ncc(-c2csc(N=C(N)N)n2)[nH]1,3.96%,–
COc1ccc(-c2coc3cc(O)ccc3c2=O)cc1,99.6%,–
CCc1cnc(N2CCC(c3nc(COc4ccc(-n5cnnn5)cc4)cs3)CC2)nc1,14.7%,–
C[C@H](NC(=O)/C(C#N)=C/c1ccc(O)c(O)c1)c1ccccc1,30.1%,–
O=C1c2ccc(Nc3ccc(F)cc3F)cc2CCc2ccc(OC[C@H](O)CO)cc21,24.2%,–

Molecule,inhibition [1],inhibition [2]
"BISMUTH SUBSALICYLATE, CHEMBL1120",–,12.2%
CCCCCNCC(N)=O,19.9%,–
COc1cc(NS(C)(=O)=O)ccc1Nc1c2ccccc2nc2ccccc12,76.6%,–
O=C(O)COCCN1CCN(C(c2ccccc2)c2ccc(Cl)cc2)CC1 (stereo unspecified),-6.57%,–
CCCCCCCCCCCCCCC[C@@H](O)[C@@H](N)CO,26%,–
CCC(C)C(CC)C(N)=O (stereo unspecified),2.6%,–
CNc1nc(NCc2ccc(NS(C)(=O)=O)cc2Cl)cc(-c2ccccn2)n1,13.6%,–
CCCCNc1ncc2c(-c3ccc(CN4CCN(C)CC4)cc3)cn([C@H]3CC[C@H](O)CC3)c2n1,62.3%,–
Cc1cc(C)c(S(=O)(=O)Nc2cccc(C(F)(F)F)c2)c(C)c1,97.6%,–
CS(=O)(=O)N1CCN(Cc2cc3nc(-c4cccc5[nH]ncc45)nc(N4CCOCC4)c3s2)CC1,11.1%,–
COc1cc(COc2cc(N)c(Cl)cc2C(=O)CCC2CCN(CCNS(C)(=O)=O)CC2)cc(OC)c1,28.1%,–
O=C(/C=C/c1cccc(S(=O)(=O)Nc2ccccc2)c1)NO,102%,–
COc1cc(C=O)ccc1O,-4.44%,–
COc1nccnc1NS(=O)(=O)c1ccc(N)cc1,34.6%,–
O=C(COc1ccc(Cl)cc1)N1CCN(Cc2ccc3c(c2)OCO3)CC1,6.09%,–
CCCCc1oc2ccc(NS(C)(=O)=O)cc2c1C(=O)c1ccc(OCCCN(CCCC)CCCC)cc1,18.6%,–
CC(C)(C)c1ccc(NC(=O)N2CCN(c3ncccc3Cl)CC2)cc1,24.7%,–
NCCNc1ccc(NCCN)c2c1C(=O)c1ccncc1C2=O,98.7%,–
Cc1ccc(C)c(OCCCC(C)(C)C(=O)O)c1,7.2%,–
C=C[C@@H]1C[C@]1(NC(=O)[C@@H]1C[C@@H]2CN1C(=O)[C@H](C(C)(C)C)NC(=O)O[C@@H]1C[C@H]1CCCCCc1nc3ccc(OC)cc3nc1O2)C(=O)NS(=O)(=O)C1CC1,0.36%,–
O=C1Cc2c([nH]c3ccc(Br)cc23)-c2ccccc2N1,89.3%,–
NC(Cc1ccc(Cl)cc1)C(=O)O (racemic),19.5%,–
Cc1coc2c1C(=O)C(=O)c1c-2ccc2c(C)cccc12,93.9%,–

Molecule,inhibition [1],inhibition [2]
O=C(CCNNC(=O)c1ccncc1)NCc1ccccc1,-0.28%,–
O=C(c1ccc(C(=O)N2CCC(N3CCCC3)CC2)c(Nc2ccccc2)c1)N1CCC(N2CCCC2)CC1,28.5%,–
N[C@H](CSC(c1ccccc1)(c1ccccc1)c1ccccc1)C(=O)O,-3.09%,–
CCc1cc(C(C)=O)c(O)cc1OCCCCCC(C)(C)c1nn[nH]n1,8.67%,–
COc1ccc2[nH]c([S+]([O-])Cc3ncc(C)c(OC)c3C)nc2c1 (stereo unspecified),16.1%,–
Cc1ccc2nc(NCCN)c3ncc(C)n3c2c1,4.14%,–
CCOC(=O)c1ccc(C#Cc2ccc3c(c2)C(C)(C)CCS3)nc1,22.8%,–
"FLUPENTIXOL, CHEMBL6066864",–,88.9%
Oc1ccnc2cc(Cl)ccc12,28.9%,–
CCOC(=O)[C@H](CCc1ccccc1)N[C@@H](C)C(=O)N1[C@H](C(=O)O)C[C@H]2CCCC[C@@H]21,3.93%,–
C=CC1=C(C)c2cc3[nH]c(cc4nc(cc5[nH]c(cc1n2)c(C)c5CCC(=O)O)C(CCC(=O)O)=C4C)c(C)c3C=C,21.1%,–
CN1CCc2cccc3c2[C@H]1Cc1ccc(O)c(O)c1-3,-6.04%,–
O=C(Nc1ccc(OC(F)(F)F)cc1)c1sccc1NCc1ccnc2ccccc12,18.5%,–
CC[C@@]1(O)C(=O)OCc2c1cc1n(c2=O)Cc2c-1nc1cc(F)c(C)c3c1c2[C@@H](N)CC3,45.5%,–
Cc1ccc(Sc2ccccc2N2CCNCC2)c(C)c1,-7.14%,–
"CHLOROPHYLLIDECOPPER COMPLEX SODIUM SALT, CHEMBL5308389",–,8.12%
O[C@@H]1[C@H](O)[C@@H](CCl)O[C@H]1n1cnc2c(NC3CC4CCC3C4)ncnc21 (mixture of isomers),17.3%,–
Cc1cc(-c2nncc3c(C(C)(C)C)c(OCc4ncnn4C)nn23)no1,-0.39%,–
CC(=C\c1ccc(Cl)cc1)/C(C)=N/O,2.85%,–
Nc1cccc2c(=O)[nH][nH]c(=O)c12,35.2%,–
CC(=O)Oc1ccccc1C(=O)Oc1cccc(CO[N+](=O)[O-])c1,48.1%,–
CCN1C(=O)NC(c2ccccc2)C1=O (stereo unspecified),22.6%,–
